# Compound activity (PubChem)
# An excerpt weighted towards active compounds, which were near 5.6% of everything screened.
# PfG6PD inh: PfG6PD (Plasmodium falciparum) enzyme inhibition; hit rate 0.78% among 350,000; inhibition, % at 20 µM; PfGluPho enzyme, NADPH resazurin-diaphorase fluorescence;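 active means inhibition reaching at least a set limit at 20 µM in the primary screen, cut at about 59% in these data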;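 further: 0% = DMSO wells with substrate and 100% = DMSO wells lacking glucose-6-phosphate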
# PfM18AAP inh: blocks P. falciparum M18 aspartyl aminopeptidase | recombinant PfM18AAP, H-Glu-NHMec fluorogenic cleavage | inhibition, % at 7.35 µM | hit rate 1.2% among 290,000 | AID 1822;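 active means inhibition above the campaign mean inhibition over all tested compounds plus 3 SD, cut at about 28% in these data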;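 further: 0% = plate median of test compound wells and 100% = 2 mM ZnCl2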
# ALR inh: human ALR oxidase inhibition via reduced H2O2 | P55789 | purified ALR, DTT oxidation, H2O2 HRP-luminol luminescence | inhibition, % (no concentration beside the values) | hit rate 3.8% among 290,000 | AID 485317;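 active means mean replicate inhibition above about 79%, with every replicate also reaching it, limit read from the data; inconclusive means only one of the two criteria met; inactive means mean below limit and not every replicate reaching it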
# Target sequence (P55789 whole entry, looked up): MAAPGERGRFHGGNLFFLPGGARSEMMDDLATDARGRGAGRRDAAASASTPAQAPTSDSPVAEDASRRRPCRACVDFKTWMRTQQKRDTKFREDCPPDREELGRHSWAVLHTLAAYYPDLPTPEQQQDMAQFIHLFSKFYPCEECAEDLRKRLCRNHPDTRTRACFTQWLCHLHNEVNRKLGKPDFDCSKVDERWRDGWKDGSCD
# PHOSPHO1 block: PHOSPHO1 (human) inhibition; inhibition, % at 13.3 µM; hit rate 1.1% among 290,000; recombinant PHOSPHO1, absorbance phosphatase assay; in the data active means inhibition above about 60%
# Target sequence (Q8TCT1 whole entry, looked up): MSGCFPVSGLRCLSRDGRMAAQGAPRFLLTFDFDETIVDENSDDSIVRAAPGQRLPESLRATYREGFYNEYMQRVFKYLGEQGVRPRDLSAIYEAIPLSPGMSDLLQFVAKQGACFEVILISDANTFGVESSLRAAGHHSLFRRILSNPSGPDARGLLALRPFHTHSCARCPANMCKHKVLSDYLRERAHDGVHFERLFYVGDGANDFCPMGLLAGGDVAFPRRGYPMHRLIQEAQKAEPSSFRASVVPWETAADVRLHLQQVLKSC
# H9c2 protect: protects H9c2 cardiomyocytes from peroxide injury; H2O2 injury protection, ATPLite, 2 h; protection from H2O2 cell death, % at 20 µM; hit rate 0.63% among 360,000; AID 588492;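 active means compounds giving at least 50% protection of heart cells from peroxide-induced death in the single-dose screen, raw or plate-pattern-corrected value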;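 further: 0% = DMSO wells with peroxide and 100% = DMSO wells without peroxide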
# * = called active by the depositor; ? = inconclusive; · = not tested or not shown.
SMILES,PfG6PD inh,PfM18AAP inh,ALR inh,PHOSPHO1 block,H9c2 protect
CN(C)Cc1ccccc1CNC(=O)c1cccc(S(=O)(=O)Nc2ccc3c(c2)OCO3)c1,9,·,·,·,6
Cc1ccc(-c2nc(CSCC(=O)NCCCN3CCOCC3)c(C)o2)cc1,6,-10,97*,18,2
Cc1nn(CC(C)C)c(Cl)c1C(=O)NCC1CCCO1 (stereo not given),-12,·,·,·,4
CNc1oc(/C=C/c2ccccc2)nc1C#N,3,34*,0,11,-9
COc1ccc(CSCC(=O)N/N=C/c2ccc(OCC(=O)NCc3ccco3)cc2)cc1,-9,6,-4,-12,2
CC1(c2nc3ccccc3[nH]2)CCC(=O)N1Cc1ccc(F)cc1 (stereo not given),·,·,·,·,1
O=C(COc1ccc(F)cc1Br)NCCCN1CCCC1=O,-12,·,-8,·,2
Cc1ccc(NC2CCCN(C(=O)CCn3nccc3C)C2)cc1C (stereo not given),22,9,99*,-1,-5
O=C(NC1CCCC1)c1cc2nc(-c3ccco3)cc(C(F)(F)F)n2n1,-8,-4,88*,4,-4
CCCSc1nnc(CNS(=O)(=O)c2ccc(C)cc2)n1C,-11,2,-3,53,-1
COc1ccc(/C=C(\C#N)C(=O)N2CCOCC2)cc1Br,-4,-4,·,45,5
O=C(Nc1ccccc1Cl)N1CCN(c2ccc3nnc(-c4ccccc4)n3n2)CC1,27,3,·,0,43
CCc1nc2ccc(C(=O)N3CCN(S(=O)(=O)CC)CC3)cn2c1N(C)C(=O)c1cccc(OC)c1,·,·,·,·,0
O=[N+]([O-])c1ccc(CSC2=NCCN2)cc1,16,5,99*,14,1
N=C(N)SCc1nc2ccccc2c(=O)n1-c1ccccc1,38,6,98*,2,15
O=C(NCCN1CCOCC1)c1cc(Cl)ccc1Cl,-8,-3,-11,14,-5
Cc1cc(O)ccc1Nc1nc(-c2cccs2)cs1,26,11,88*,28,-17
Cc1ccc(/C=C/C(=O)OCC(=O)N(C)c2c(N)n(Cc3ccccc3)c(=O)[nH]c2=O)o1,38,·,·,·,-6
C=CCn1c(SCC(=O)Nc2cccc3ccccc23)nc(O)c(CC)c1=O,0,13,98*,40,-6
O=c1[nH]n(Cc2ccccc2)c(=O)c2ccccc12,0,10,-3,33,56*
Cc1ccc(N=C2C(=S)N(c3ccc(C)cc3)C(=N)N2/N=C/c2ccc(Cl)cc2)cc1,31,0,96*,-35,-3
CCC(=O)/C=C1\Sc2ccc(OC)cc2N1CCO,5,30*,·,-6,-2
CCCCCCSc1nc(O)c(C2OC(=O)c3c2ccc(OC)c3OC)c(=O)n1CC (stereo not given),-54,10,98*,0,-2
O=c1[nH]c(SCc2ccccc2Cl)nc2[nH]ncc12,-6,48*,-20,15,4
COc1cc(/C=N/NC(=O)c2ccncc2)ccc1OC(=O)c1ccccc1Cl,-3,5,61,28,74*
SMILES,PfG6PD inh,PfM18AAP inh,ALR inh,PHOSPHO1 block,H9c2 protect
COC(=O)c1ccc(CN2C(=O)NC3(CCCCC3C)C2=O)o1 (stereo not given),9,2,13,70*,11
CSCCC(NC(N)=O)C(=O)Nc1ccc(C)cc1 (stereo not given),-1,-9,-3,63*,-2
CCC(=NNc1ccc([N+](=O)[O-])cc1[N+](=O)[O-])c1ccccc1,·,·,·,·,4
Cc1ccc2[nH]cc(/C=C/c3cc[n+](C)cc3)c2c1,-22,11,98*,-29,-7
CC1CCC(NC(=O)Nc2cccs2)CC1 (stereo not given),37,15,98*,15,14
Cc1ccc(C(=O)Nc2cc3[nH]c(=O)oc3cc2C)cc1,4,2,3,28,-3
CCOC(=O)c1c(C)[nH]c(O)c1C=Nc1ccc(C(F)(F)F)cc1,19,4,-2,19,16
COc1cccc(NC(=O)c2ccnc(N3CCC(C(=O)NCc4ccccc4OC)CC3)c2)c1,8,-2,1,19,0
O=C(Oc1ccc(Cl)c2cccnc12)c1cccc([N+](=O)[O-])c1,8,-3,·,-27,64*
COC(=O)C1CCN(S(=O)(=O)CCNC(=O)c2ccccc2)CC1,-8,·,·,·,1
CCOC(=O)c1[nH]c(C)c(CN(C(C)=O)c2ccc(OCC)cc2)c1C,-5,-3,-24,22,-1
Cc1ccc(C(=O)NCCOc2ccc(Cl)cc2)cc1,2,-2,-2,26,-10
C=CCOc1ccc(/C=N/NC(=O)C(=O)N2CCCCCC2)cc1OC,-6,-2,·,36,-6
Cc1c(Cc2ccccc2)sc(/N=C/c2c(O)ccc3ccccc23)c1C(N)=O,27,42*,-19,-1,-6
CC(=O)Nc1ccc(N(C(=O)Cn2nnc3ccccc32)C(C(=O)NC2CCCC2)c2ccc(O)c(O)c2)cc1 (stereo not given),-16,65*,92*,12,10
CCC(C)NC(=O)CS(=O)(=O)Cc1nc(-c2cccc(OC)c2)oc1C (stereo not given),10,4,99*,6,0
Cc1cc(C(=O)Nc2sc3c(c2C#N)CCCC3)no1,46,5,97*,-4,-14
CC1CCN(c2oc(-c3ccco3)nc2S(=O)(=O)c2ccccc2)CC1,-8,-6,8,33,-9
COC(=O)c1cc(=O)nc2sc(-c3cccs3)nn12,8,0,1,9,5
CN1CCCN(S(=O)(=O)c2ccc(O)c(C(=O)O)c2)CC1,-12,8,·,39,10
O=C(Nc1nc(-c2ccc(F)cc2)cs1)c1cccc(N2C(=O)CCC2=O)c1,-11,4,-1,·,13
CN(CC(=O)Nc1ccc(Cl)c(C(F)(F)F)c1)C(=O)c1cc(=O)c2ccccc2o1,21,·,-1,·,-8
O=C(Cn1nnc(-c2ccccc2F)n1)NCc1ccco1,-4,13,1,66*,-3
Cc1nnc(SCC(=O)NC(=O)NCc2ccco2)s1,7,-5,1,24,8
CCOC(=O)c1ccc(S(=O)(=O)NNC(=O)c2cccc(N(C)C)c2)cc1,-4,24,82*,4,3
SMILES,PfG6PD inh,PfM18AAP inh,ALR inh,PHOSPHO1 block,H9c2 protect
COc1ccccc1OCc1ccc(C(=O)NC2CCCCC2)o1,4,0,5,32,-1
CC1Cc2nc(SCC(=O)N3CCc4ccccc43)n(C)c(=O)c2S1 (stereo not given),41,-2,98*,-31,-12
CCN1CCN(C(=O)C2CCN(S(=O)(=O)c3cccc4cccnc34)CC2)CC1,-1,·,98*,11,1
COc1ccc(CCCc2nnc(SCC(=O)Nc3cc(C)c(C)cc3Br)o2)cc1,3,-5,5,2,-9
C[C@H](CO)N1C[C@H](C)[C@H](CN(C)S(=O)(=O)c2ccc(F)cc2)OCc2cnnn2CCCC1=O,1,·,·,·,2
OCCNc1ncnc2c1ncn2[C@H]1CN(Cc2ccc(Cl)cc2)C[C@@H](CO)O1,·,·,·,·,-9
